High-throughput results from PubChem.
Shown are actives, neighbours in structure and some others; about 19% of the full set was active somewhere.
HT1080NT lethal – kills 2HG-producing HT-1080-NT fibrosarcoma cells. HT-1080-NT fibrosarcoma viability, CellTiter-Glo ATP luminescence, 48 h. Potency, µM (doses to about 46.1 µM), inactives show at the top dose activity, negative = less viability, usual class: cytotoxic. 360,000 tested, 1.6% active. AID 686970;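 note: NT is the 2HG producing partner of a matched IDH1 knockdown line; 0% = DMSO-treated cells and -100% = media-only wells without cells; nearly all actives have a fitted effect of over 55% in size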
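750 cells/well, RPMI + 5% FBS; 2 h settle, compound pin-transfer, 48 h at 37 degrees C. CellTiter-Glo 10 min RT, luminescence. Normalized to DMSO and media-only wells.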
TDP1 cell CPT – DT40-hTDP1 cell growth loss with CPT; chicken DT40 Tdp1-/-;hTDP1 cells + 20 nM CPT, ATP luminescence, 48 h; Potency, µM (series often up to 46.2 µM), without a hit: top-dose activity change, negative = growth inhibition, actives largely listed as inhibitors; 420,000 tested, 12% active; AID 686979; note: nearly all actives have a fitted effect of over 55% in size
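Cell growth measured by CellTiter-Glo luminescence after a minimum 48 h, 37 C compound exposure with 20 nM CPT in Tdp1-knockout DT40 cells stably expressing hTDP1, seeded 400/well; qHTS titration format.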
KB-V1 MDR tox – KB-V1 MDR subline cytotoxicity. 400,000 tested, 3.4% active. KB-V1 MDR cells viability, CellTiter-Glo, 72 h. Potency, µM (doses to about 46.1 µM), usual class: cytotoxic. AID 1347076; note: nearly all actives have a fitted effect of over 60% in size
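Luminescent ATP read-out (CellTiter-Glo, 10 min) measures survival of drug-selected KB-V1 MDR cells after 72 h, 37 degrees C compound exposure. Medium: phenol-red-free DMEM, 10% FBS. Values from fitted concentration-response curves.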
DT40 TDP1 no CPT – qHTS for Inhibitors of human tyrosyl-DNA phosphodiesterase 1 (TDP1): qHTS in cells in absence of CPT; Potency, µM (titrated, usually from 46.2 µM), without a hit: top-dose activity change, negative = growth inhibition, hits mostly inhibitors; 420,000 tested, 15% active; DT40 Tdp1-/- hTDP1 cells, no CPT, ATP luminescence, 48 h; AID 686978, 2013; note: nearly all actives have a fitted effect of over 55% in size
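Cells were dispensed at 400 per well, compounds added by pin tool, plates incubated ≥48 hr at 37 °C, then CellTiter-Glo added for 30 min at room temperature before luminescence reading. Line: DT40 Tdp1-/- complemented with hTDP1; camptothecin omitted.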
KB-3-1 cytotox – kills parental KB-3-1 adenocarcinoma cells. 400,000 tested, 1.4% active. KB-3-1 viability, CellTiter-Glo ATP luminescence, 72 h. Potency, µM (series often up to 46.1 µM), actives largely listed as cytotoxic; note: nearly all actives have a fitted effect of over 60% in size
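Parental KB-3-1 adenocarcinoma cells in phenol-red-free DMEM with 10% FBS were pin-treated with compounds at several concentrations, incubated 72 h at 37 °C, and viability read by CellTiter-Glo luminescence; concentration-effect curves were fitted after normalization.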
HT1080 IDH1KD tx – HT-1080 IDH1 knockdown cell toxicity (counter line); HT-1080 IDH1 knockdown viability, ATP luminescence, 48 h; Potency, µM (doses to about 46.1 µM), inactives show at the top dose activity, negative = toxicity, most hits filed as cytotoxic; 360,000 tested, 2% active; AID 686971;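 note: 0% = DMSO wells and -100% = cell-free medium wells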
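% activity derives from luminescence (CellTiter-Glo), normalised to DMSO and no-cell wells. HT-1080-IDH1KD cells, 750/well, had 48 h compound exposure at 37 °C.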
Starred values were filed as active, the others as inactive. Calls come from the whole dose curve; as a rule, active = well fitted curve in the direction sought with a large enough effect; inconclusive = small, poorly fitted or top-dose-only effect, or another doubt; inactive = no such curve, though single readings can be large; an effect the other way counts as inactive or inconclusive. Unless noted, % is set by controls: 0 for no effect and ±100 for the full control effect; potency is the fitted concentration of half-maximal effect.

Results for CCN(CC)c1ccc(/C=N/NC(=O)Cc2cccs2)c(O)c1 ?
HT1080NT lethal: inconclusive; TDP1 cell CPT: 4.61µM*; KB-V1 MDR tox: inconclusive; DT40 TDP1 no CPT: 5.17µM*; KB-3-1 cytotox: inconclusive; HT1080 IDH1KD tx: inconclusive

What do the screens show for `COc1cccc(N2CCN(C(=O)CCCCCNc3nc(=S)[nH]c4ccccc34)CC2)c1`?
HT1080NT lethal: -19.0%; TDP1 cell CPT: 4.61µM*; KB-V1 MDR tox: 10.3µM*; DT40 TDP1 no CPT: 9.2µM*; KB-3-1 cytotox: inactive; HT1080 IDH1KD tx: inconclusive

Results for O=C(Nc1nnc(Cc2ccc(Cl)cc2)s1)C1CCN(C(=O)c2ccco2)CC1 ?
TDP1 cell CPT: inconclusive; KB-V1 MDR tox: inactive; DT40 TDP1 no CPT: inconclusive; KB-3-1 cytotox: inconclusive

How did COc1ccccc1NC(=O)CCn1c(=O)sc2ccccc21 do in these assays?
HT1080NT lethal: inconclusive; TDP1 cell CPT: -3.0%; KB-V1 MDR tox: inactive; DT40 TDP1 no CPT: -3.2%; KB-3-1 cytotox: inactive; HT1080 IDH1KD tx: 0.0%

How did COc1cc(CCC(=O)OCC(=O)Nc2sccc2C(N)=O)cc(OC)c1OC do in these assays?
HT1080NT lethal: -7.0%; TDP1 cell CPT: -28.3%; KB-V1 MDR tox: inactive; DT40 TDP1 no CPT: inconclusive; KB-3-1 cytotox: inactive; HT1080 IDH1KD tx: -10.9%

What do the screens show for `O=C(COc1ccc(F)cc1)Nc1ccc(Cl)c(-c2nc3ccccc3[nH]2)c1`?
TDP1 cell CPT: inconclusive; DT40 TDP1 no CPT: 20.6µM*

How did CCn1c(/C=C/c2ccc(O)c(O)c2)nc2ccccc2c1=O do in these assays?
HT1080NT lethal: -21.8%; TDP1 cell CPT: inconclusive; KB-V1 MDR tox: inactive; DT40 TDP1 no CPT: 6.51µM*; KB-3-1 cytotox: inactive; HT1080 IDH1KD tx: -23.7%

What do the screens show for `COc1ccccc1NS(=O)(=O)c1cccc(N=C2N=C(N)c3ccccc32)c1`?
HT1080NT lethal: -17.0%; TDP1 cell CPT: -22.8%; KB-V1 MDR tox: inactive; DT40 TDP1 no CPT: 23.1µM*; KB-3-1 cytotox: inactive; HT1080 IDH1KD tx: -23.8%

Results for C/C(=N\NC(=O)c1cc(-c2ccc(C)s2)[nH]n1)c1ccncc1 ?
HT1080NT lethal: -22.4%; TDP1 cell CPT: inconclusive; KB-V1 MDR tox: inactive; DT40 TDP1 no CPT: inconclusive; KB-3-1 cytotox: inactive; HT1080 IDH1KD tx: -12.8%

Results for COCCSc1nnc(NC(=O)COc2ccc3c(c2)OCO3)s1 ?
HT1080NT lethal: -5.7%; TDP1 cell CPT: 0.1%; KB-V1 MDR tox: inactive; DT40 TDP1 no CPT: -6.4%; KB-3-1 cytotox: inactive; HT1080 IDH1KD tx: -18.7%

Results for CCc1ccc(NC(=O)CSc2cn(CC(=O)N3CCCC3)c3ccccc23)cc1 ?
TDP1 cell CPT: 18.4µM*; DT40 TDP1 no CPT: inconclusive

How did COC(=O)c1sc(C(C)(C)C)cc1CSc1ccccc1 do in these assays?
HT1080NT lethal: -10.9%; TDP1 cell CPT: 14.4%; KB-V1 MDR tox: inactive; DT40 TDP1 no CPT: 3.6%; KB-3-1 cytotox: inactive; HT1080 IDH1KD tx: 14.7%

What do the screens show for `O=C(C[C@H]1C[C@H](C(=O)N2CCOCC2)[C@@]2(CCC3CCCC3)c3[nH]c4cc(-c5ccco5)ccc4c3CCN2C1=O)NCc1cccc(C(F)(F)F)c1`?
HT1080NT lethal: -29.7%; TDP1 cell CPT: 16.4µM*; KB-V1 MDR tox: 16.4µM*; DT40 TDP1 no CPT: inconclusive; KB-3-1 cytotox: inconclusive; HT1080 IDH1KD tx: inconclusive

How did COc1cccc(CNC(=O)Cn2ncn3nc(-c4cccs4)cc3c2=O)c1OC do in these assays?
TDP1 cell CPT: -20.8%; KB-V1 MDR tox: inactive; DT40 TDP1 no CPT: -18.7%; KB-3-1 cytotox: inactive

How did Cc1ccc(CSCC(=O)Nc2cc(S(=O)(=O)N3CCOCC3)ccc2OC(C)C)cc1 do in these assays?
HT1080NT lethal: -14.4%; TDP1 cell CPT: inconclusive; KB-V1 MDR tox: inconclusive; DT40 TDP1 no CPT: 23.1µM*; KB-3-1 cytotox: inactive; HT1080 IDH1KD tx: -18.0%
